High-throughput results: PubChem BioAssay, several laboratories
A selection: hits, their analogues and other compounds. The true share with any hit is near 2.4%.
WT yeast gro inh: growth inhibition of WT strain, primary screen, mitochondrial fusion inhibitor project, WT and mutant strains, chemical genetic; mitochondrial fusion phenotypic screen; inhibition, % at 10 µM; actives 2.1% (n = 190,000); AID 1362, 2008; in the data active = inhibition above about 58%; tested in S. cerevisiae
PKD1 inh: inhibitors of human PKD1 kinase, biochemical, fluorescence polarization. Serine/threonine-protein kinase D1 (Homo sapiens), Q15139. PKD1 kinase fluorescence polarization assay. inhibition, % (concentration not given with the values). actives 0.056% (n = 200,000); in the data active = inhibition above about 50%
Target sequence (Q15139 whole entry, looked up): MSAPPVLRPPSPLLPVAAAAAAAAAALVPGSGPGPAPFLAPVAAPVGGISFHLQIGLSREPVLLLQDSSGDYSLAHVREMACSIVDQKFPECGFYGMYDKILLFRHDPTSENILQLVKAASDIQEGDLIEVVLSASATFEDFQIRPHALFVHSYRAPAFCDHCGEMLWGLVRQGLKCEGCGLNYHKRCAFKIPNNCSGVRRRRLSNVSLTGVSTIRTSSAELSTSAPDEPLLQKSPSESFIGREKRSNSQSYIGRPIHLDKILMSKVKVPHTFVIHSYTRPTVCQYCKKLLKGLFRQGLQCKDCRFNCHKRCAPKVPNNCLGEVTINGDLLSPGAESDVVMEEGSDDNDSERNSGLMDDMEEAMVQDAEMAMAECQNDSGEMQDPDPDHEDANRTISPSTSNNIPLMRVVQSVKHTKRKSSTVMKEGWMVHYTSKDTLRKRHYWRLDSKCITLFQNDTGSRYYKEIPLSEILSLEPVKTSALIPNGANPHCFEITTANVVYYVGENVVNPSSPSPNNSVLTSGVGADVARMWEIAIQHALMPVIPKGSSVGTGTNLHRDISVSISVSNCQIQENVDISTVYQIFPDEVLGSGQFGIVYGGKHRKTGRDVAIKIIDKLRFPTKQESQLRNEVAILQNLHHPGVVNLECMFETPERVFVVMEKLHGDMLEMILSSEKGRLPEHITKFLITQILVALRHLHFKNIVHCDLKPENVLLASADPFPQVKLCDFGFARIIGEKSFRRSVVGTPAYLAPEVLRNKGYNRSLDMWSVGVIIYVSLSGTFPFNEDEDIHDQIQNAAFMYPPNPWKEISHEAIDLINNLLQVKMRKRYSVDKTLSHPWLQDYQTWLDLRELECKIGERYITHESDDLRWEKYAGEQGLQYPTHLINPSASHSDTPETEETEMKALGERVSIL
PERK inhibitor: block of dimerizer-induced PERK translation repression, primary screen, PERK inhibitor project, CHO PERK-DD cells, SEAP luminescence, HTS | Eukaryotic translation initiation factor 2-alpha kinase 3 (Homo sapiens), Q9NZJ5 | CHO PERK-DD fusion, SEAP luminescence translation reporter | inhibition, % at 5.6 µM | actives 0.17% (n = 220,000);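 active = inhibition above the mean inhibition of all tested compounds plus 3 SD, set separately per screening campaign, cut at about 2.9% in these data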;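 note: PERK kinase domain activated by AP20187 dimerizer at 100 nM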
TNF death inh: inhibitors of TNF-alpha triggered necroptosis, primary screen, cell-based, Jurkat FADD-/-, single concentration | Jurkat FADD-/- TNF necroptosis rescue, ATP luminescence, 24 h; 0 = TNF only, 100 = no-TNF cells | actives 0.068% (n = 220,000) | activation (protection from cell death), % at 10 µM;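 active = activation, meaning protection from cell death, of at least 50% relative to plate controls; inactive = activation below 50%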;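 note: necroptosis triggered by 40 ng/mL TNF-alpha added together with compound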
L929 necroptosis: inhibitors of zVAD-triggered necroptosis, primary screen, L929 cells; L929 zVAD necroptosis rescue, ATP luminescence, 24 h; with zVAD 60 µM; viability rescue, % at 10 µM; actives 0.38% (n = 220,000);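 active = activation, scaled between plate controls, above about 75%, limit read from the data; inactive = activation under that limit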
DTT redox prof: compounds producing H2O2 with reducing agent – biochemical, NIH compound library profiling, artefact control for MLSCN library redox annotation, primary screen | DTT-dependent redox cycling H2O2, phenol red/HRP absorbance; 100% = 100 µM peroxide control, 0% = buffer | actives 0.03% (n = 200,000) | AID 878, 2007 | activation, % at 10 µM;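 active = activation of at least 50% relative to the plate's high and low controls in the primary single-dose screen; inactive = activation below 50%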;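 note: compound incubated with DTT at 0.8 mM final as the reducing agent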
Each line names hits and unclear results; the compound was inactive in the other large screens.

O=C(CN1CCN(c2ccccc2)CC1)Nc1ccc(Oc2ccccc2)cc1	WT yeast gro inh 60
CNc1cncc(C(=O)O)c1	none
CCOc1ccccc1N1CCN(C(=O)c2ccc3[nH]c4c(c3c2)CCCC4)CC1	WT yeast gro inh 58
CN1CCN(C(=O)C2=C[C@@H](c3csc4ccccc34)C[C@@H](OCc3ccc(CO)cc3)O2)CC1	none
O=C(CSCc1cccc(Cl)c1)Nc1ccccc1-c1ccccc1	WT yeast gro inh 64
Cc1c(O)cc2c(c1O)C(=O)CC(c1ccc(O)cc1)O2 (stereo not drawn)	none
CCCCCCN(C(=O)CCCCCN1C(=O)NC(c2ccccc2)C(C(=O)OCc2ccccc2)=C1C)C(C(=O)NCCCC)c1ccc(OCC(=O)OC)c(C(=O)OC)c1 (stereo not drawn)	none (no result: WT yeast gro inh, PKD1 inh, PERK inhibitor, DTT redox prof)
Cc1ccc(C(=O)CCC(=O)Nc2cccc(C(F)(F)F)c2)cc1	none
CCCC(C)c1nnc(NC(=O)C2CCCO2)s1 (stereo not drawn)	none
C(=N\Nc1nc(Nc2ccccc2)nc(Nc2ccccc2)n1)/c1ccncc1	none
Cn1nnnc1SCc1ccccc1F	L929 necroptosis 77
CCCCc1nc2sc3c(=O)n(N)cnc3c2c2c1CCC2	PERK inhibitor 3.0
C=CCNC(=O)c1onc(CSc2ccc(F)c(F)c2)c1C(=O)O	PERK inhibitor 3.1
COc1ccc(C2c3sc(=O)[nH]c3SC3C4CCC(C4)C23)cc1 (stereo not drawn)	WT yeast gro inh 65
CC(=O)n1nc(-c2ccccc2)nc1NCc1ccc(N(C)C)cc1	none
Cc1ccsc1/C=N/Nc1ncnc2nc[nH]c12	none
N/C(=N\OC(=O)COc1ccc2ccccc2c1Br)c1ccccn1	WT yeast gro inh 64
Cc1nc2ccc(NC(=O)NCCCO)cc2s1	none
O=C(NCCN1CCOCC1)c1cc(Cl)ccc1[N+](=O)[O-]	none
Cc1ccc(C(NC(=O)NC(C)c2ccccc2)C(Cl)(Cl)Cl)cc1F (stereo not drawn)	WT yeast gro inh 64
CCN1CCc2nc(NC(=O)c3ccccc3)sc2C1	WT yeast gro inh 81
CN(NC(=S)Nc1ccc(OC(F)F)cc1)C(=S)Nc1ccc(OC(F)F)cc1	WT yeast gro inh 65
COc1ccc(-n2cc(CNC3CCN(C)CC3)c(-c3cccc(F)c3)n2)cc1	WT yeast gro inh 59
O=S(=O)(Nc1ccccc1)c1ccc2c(c1)CCO2	TNF death inh 52 (no result: WT yeast gro inh, PKD1 inh, DTT redox prof)
CCOc1ccc(CCNC(=O)C2=C(C)C(=O)OC23CCCCC3)cc1OCC	none
COc1ccc(-c2nc3c(-c4ccc(Cl)cc4)cnn3cc2C)cc1F	none
O=C(OC1CCN(c2ncc(C(F)(F)F)cc2Cl)CC1)c1cccc(C(F)(F)F)c1	none
O=CN(c1ccccc1)c1ccc2ccccc2c1	none
COc1ccc2ccccc2c1CNCCCN1CCOCC1	none
CCCNC(=S)N1CCC(NC(=O)Nc2ccc(C)cc2)CC1	none
O=C(O)C(Cc1c[nH]c2ccccc12)N1C(=O)C2C3c4ccccc4C(c4ccccc43)[C@@H]2C1=O (stereo partly drawn)	none (no result: WT yeast gro inh, PKD1 inh, DTT redox prof)
O=C(NC1=NCCS1)c1cccc2ccccc12	WT yeast gro inh 81
CC1C(c2ccccc2)N(C)C(c2ccccc2)C(C)C1(O)C#Cc1ccccc1 (stereo not drawn)	WT yeast gro inh 75
N#Cc1nc(Cc2cccc3ccccc23)oc1NCc1ccc(F)cc1	WT yeast gro inh 71
C=CC[n+]1ccc(/C=C2\C=Cc3cc(C)ccc3N2CC)c2ccccc21	WT yeast gro inh 87
COc1cccc(N2CCN(c3ncnc4c3[nH]c3ccccc34)CC2C)c1 (stereo not drawn)	WT yeast gro inh 65
CCCC(NC(=S)NCC1CCCO1)C12CC3CC(CC(C3)C1)C2 (stereo not drawn)	WT yeast gro inh 79
O=C(O)c1nn(-c2cccc(Cl)c2)c(=O)cc1O	none
COc1ccccc1NC(=S)N(Cc1ccccc1)Cc1cccs1	none
COCCN(Cc1ccccc1)C(=O)c1c(C)nn(-c2ccccc2)c1C	none
O=C(OC1CCN(c2ncc(C(F)(F)F)cc2Cl)CC1)c1ccccc1	WT yeast gro inh 64
C/C(=N\Nc1nc(N2CCCCC2)nc(N2CCOCC2)n1)c1cccs1	none
CCN(CC)C(=S)Nc1ccc(OC(F)F)cc1	none
CCn1c(NC(C)=O)nc2ccccc21	none
FC(F)(F)c1cnc(Sc2nc3nccc(-c4ccc(Cl)cc4)n3n2)c(Cl)c1	WT yeast gro inh 96
CC(C)(C)OC(=O)C(C)(C)Sc1nnc(N)s1	none (no result: WT yeast gro inh, PKD1 inh, DTT redox prof)
CC(C)(C)NS(=O)(=O)c1cnc(Cl)c(Cl)c1	WT yeast gro inh 60
C/C(=N/O)c1no[n+]([O-])c1/C(C)=N\O	none (no result: WT yeast gro inh, PKD1 inh, DTT redox prof)
COc1ccc(NC(=O)N2c3ccccc3CC2C)cc1OC (stereo not drawn)	WT yeast gro inh 95
C=CCOc1ccc2ccccc2c1CNCCCN1CCOCC1	WT yeast gro inh 64
CC(NC(=O)c1ccc(F)cc1)c1ccccc1 (stereo not drawn)	none
O=S(=O)(Nc1nc2ccccc2nc1NCc1ccco1)c1ccc(Cl)cc1	WT yeast gro inh 58
CCC(=O)n1nc(-c2cccnc2)nc1NCc1ccc(OC)cc1	none
Cc1ccc(Sc2cnn(-c3ccccc3)c(=O)c2Cl)cc1	WT yeast gro inh 76
COc1cccc(N2CCN(c3ncnc4c3[nH]c3ccc(F)cc34)CC2C)c1 (stereo not drawn)	WT yeast gro inh 79
CN(C)c1ccc(N=Nc2ccccc2C(=O)OCC(=O)NCC2CCCCC2)cc1	WT yeast gro inh 64
Cc1ccc(NC(=O)CCC(=O)c2cccs2)c(O)c1	none (no result: WT yeast gro inh, PKD1 inh, DTT redox prof)
C=CCN(c1ccccc1)S(=O)(=O)c1cccc(C(=O)O)c1	PERK inhibitor 3.4
C(=N/Nc1nc(-c2ccccc2)cc(-c2ccccc2)n1)/c1cccnc1	WT yeast gro inh 68
COc1ccc(N(C)C(=S)Oc2ccc(C(=O)Nc3ccccc3)cc2)cc1	none
Cc1ccc(C(=O)NC(=S)/C=C2\N(C)c3ccccc3C2(C)C)cc1	WT yeast gro inh 67
COCCNC(=O)c1ccc2c(c1)ncn2-c1ccc(F)c(F)c1	L929 necroptosis 75
CC(C)CCN(C(=S)NC(=O)C1CCCCC1)c1c(N)n(Cc2ccccc2)c(=O)[nH]c1=O	none
COc1ccc(-n2cc(CN[C@H]3CCCCNC3=O)c(-c3cccc(F)c3)n2)cc1	none (no result: WT yeast gro inh, PKD1 inh, DTT redox prof)
Cc1ccccc1NC(=O)CSCC(=O)Nc1ccccc1C	none
Cc1nn(Cc2ccc(C(=O)Nc3ccccc3C(F)(F)F)o2)c(C)c1Br	none
O=C(Nc1cnn(Cc2c(Cl)cccc2Cl)c1)c1ccc([N+](=O)[O-])cc1	none
